# Data as given in PubChem BioAssay (NCI).
# About 83,000 compounds went through this panel and 20% of them were active in at least one assay; those are over-represented in the sample as a whole.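 Growth was measured after 48 h exposure to one concentration of compound in 96-well plates. Values under 10 count as active.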 Calls of active or inactive are those of the source.
# System: NCI-H23 lung
# Experiment: NCI-60 one-dose screen, 48 h (100 = growth as untreated, 0 = no growth, -100 = all killed)
# Conditions: 10 µM unless noted
row,SMILES,growth
1,Cc1c(C(=O)NC(Cc2ccccc2)C(O)C(=O)NCc2ccc(F)cc2)[nH]c2ccccc2c1=O (stereo not drawn),99.8% (inactive)
2,Cc1cc(C(=O)c2ccccc2)c(C)c2c1[nH]c1ccc(Cl)cc12,24.6% (inactive)
3,COc1ccc(C(=O)/C=C/c2c(C(F)(F)F)nc3sccn23)cc1OC,22.7% (inactive)
4,O=Cc1c[nH]c2ccc(-c3csc4ccccc34)cc12,58% (inactive)
5,Cc1ccc(/C=C/c2c(C(=O)/C=C/c3ccc(C(F)(F)F)cc3)c(C)nc3ccccc23)cc1,-31.3% (active)
6,N#CC1=C(/N=C/c2ccccc2)Oc2c(ccc3ccccc23)C1c1ccccc1 (stereo not drawn),28.6% (inactive)
7,O=C(NCCc1ccc(O)c(O)c1)C12CC3CC(CC(C3)C1)C2,84.9% (inactive)
8,Cc1cc(=O)[nH]c(N=Nc2c(O)[nH]c3ccccc23)n1,100% (inactive)
9,COc1ccc2oc3c(C)c4c(c(C)c3c2c1)C(=O)N(Cc1ccccc1)C4=O,93.3% (inactive)
10,COc1ccc2[nH]c(O)c(/C=c3/cc4c(c(-c5cc(OC)c(OC)c(OC)c5)n3)=Nc3ccccc3-4)c2c1,50.7% (inactive)
11,CC(=O)c1nc(Nc2ccc(C)cc2)sc1C,90.9% (inactive)
12,COc1ccc(N=C(c2ccccc2)C2C(=O)c3ccccc3C2=O)cc1,99.4% (inactive)
13,CCCCc1ccc(Nc2ccc(Nc3ccc(CCCC)cc3S(=O)(=O)O)c3c2C(=O)c2ccccc2C3=O)c(S(=O)(=O)O)c1,91.3% (inactive)
14,Cc1nn(-c2ccccc2)c2nc3c(c(-c4ccc(Cl)cc4)c12)CNC1(CCSCC1)N3,97.4% (inactive)
15,CN1CCN(CCCOc2ccc3nc(Nc4ccc(F)c(F)c4)ccc3c2)CC1,51.5% (inactive)
16,CC(CN1CCCCC1)C(=O)c1ccccc1 (stereo not drawn),101% (inactive)
17,Cc1cc(/C=C\c2ccc3ccccc3[n+]2C)c(O)c2ncccc12,-4.98% (active)
18,COc1ccc2cc(-c3cc(OC)c(OC)c(OC)c3)c(=O)oc2c1,79.8% (inactive)
19,Cc1ccc(C2SCC(=O)N2Cc2ccccc2)cc1 (stereo not drawn),100% (inactive)

row,SMILES,growth
1,Cc1ccc(S(=O)(=O)Oc2cc(OS(=O)(=O)c3ccc(C)cc3)cc(OS(=O)(=O)c3ccc(C)cc3)c2)cc1,98.9% (inactive)
2,CS(=O)c1cccc(-c2ccc3nc(N)n(-c4ccc(C(F)(F)F)cc4)c(=O)c3c2)c1 (stereo not drawn),102% (inactive)
3,Clc1ccc(-c2c3ccc(=[N+]4CCCCC4)cc-3oc3cc(N4CCCCC4)ccc23)cc1,-85.2% (active)
4,O=C1Nc2ccccc2/C1=C/c1cn(C(=O)c2c(Cl)cccc2Cl)c2ccccc12,56.9% (inactive)
5,CC1CC(C(C)(C)C)C(=O)C(C(C)(C)C)C1 (stereo not drawn),109% (inactive)
6,COc1ccc(-c2nc(SCCC(C)C)nc(N/N=C\c3ccccc3O)c2C#N)cc1,83.2% (inactive)
7,O=C1CCc2c(sc3[nH]c(=S)n(-c4ccc(OC(F)(F)F)cc4)c(=O)c23)C1,14.1% (inactive)
8,CC(C)CC(NC(=O)CN(Cc1ccccc1)S(C)(=O)=O)C(=O)O (stereo not drawn),93.1% (inactive)
9,COc1cc(N=Nc2ccc(N)cc2)c(OC)cc1N=Nc1ccccc1.[Cl][Zn][Cl],89% (inactive)
10,CCC1(C2CCCC2)NC(=O)NC1=O (stereo not drawn),93.5% (inactive)
11,Cc1ccc(C(=O)C2=C(O)C(=O)N(Cc3cccnc3)C2c2ccccc2F)o1 (stereo not drawn),97.9% (inactive)
12,COc1cccc(-c2nc3sccn3c2/C=C/C(=O)c2ccc(C(F)(F)F)cc2)c1,95% (inactive)
13,COc1ccc2c(c1)C(=O)/C(=C/c1ccc(OCC(=O)Nc3nccs3)cc1)O2,2.06% (active)
14,CC/C=C/C/C=C/C/C=C/C/C=C/C/C=C/C/C=C/CCC(=O)Nc1ccn([C@@H]2O[C@H](CO)[C@@H](O)C2(F)F)c(=O)n1,1.56% (active)
15,NC(=N\N=C/c1ccccc1[N+](=O)[O-])/C(N)=N\N=C/c1ccccc1[N+](=O)[O-],104% (inactive)
16,O=C(Cc1ccc(F)c(F)c1)Nc1cc(C2(C(F)(F)F)CC2)nn1Cc1ccccc1,-9.81% (active)
17,O=C(/C=C/c1ccc(Cl)nc1)c1ccc(Cl)cc1Cl,105% (inactive)
18,O=C(Nc1ccccc1Cl)Oc1ccc(-c2ccccc2)cc1,93.5% (inactive)
19,CN(c1ccccc1)c1ccc2c(c1)OCCC21CC1Nc1cnccc1C(=O)O (stereo not drawn),95.4% (inactive)
